TRPML1 inh – qHTS for Inhibitors of the Human Mucolipin Transient Receptor Potential 1 (TRPML1); 0.02% of 390,000 active; TRPML1-inducible cells, Ca2+ dye fluorescence, FDSS; active compounds read low; inhibition of EC80 agonist-evoked calcium signal; Mucolipin-1 (Homo sapiens), Q9GZU1; activity change, negative = inhibition, % (no concentration beside the values); in the data active = activity change below about -50%; inconclusive = between about -30% and that limit;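 also: stimulus is agonist 54-4 at its EC80 concentration; % is scaled to controls: 0 for no effect and ±100 for the full control effect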
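Calcium fluorescence in TRPML1-DL cells induced overnight with Tet: a 110 s read after compound pin addition, then a 110 s antagonist read after challenge with 54-4 at 4 uM final (EC80).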
DRD3 antagonist – qHTS of D3 Dopamine Receptor Antagonist: qHTS; max response, negative = inhibition, %; 2.5% of 360,000 active; D3R cells, DiscoveRx beta-arrestin luminescence, antagonist mode; active compounds read low; AID 652054, 2013; D(3) dopamine receptor (Homo sapiens), P35462; in the data active = max response below about -50%; inconclusive = no clear call, values can overlap the other calls; also: % is scaled to controls: 0 for no effect and ±100 for the full control effect
Target sequence (P35462 whole entry, looked up): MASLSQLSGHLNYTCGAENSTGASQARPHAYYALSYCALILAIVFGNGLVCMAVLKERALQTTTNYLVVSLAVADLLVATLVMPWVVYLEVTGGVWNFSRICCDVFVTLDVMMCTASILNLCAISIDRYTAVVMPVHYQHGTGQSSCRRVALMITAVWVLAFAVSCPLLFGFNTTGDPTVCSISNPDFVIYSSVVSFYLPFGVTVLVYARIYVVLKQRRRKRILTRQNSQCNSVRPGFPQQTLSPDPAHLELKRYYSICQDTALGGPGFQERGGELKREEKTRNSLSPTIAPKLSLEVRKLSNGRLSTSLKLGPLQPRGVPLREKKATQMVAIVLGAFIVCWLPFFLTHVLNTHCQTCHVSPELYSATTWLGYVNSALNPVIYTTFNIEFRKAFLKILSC
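Cells expressing the human receptor were seeded at 1500 cells/well, incubated overnight at 37 degrees C in 5% CO2, then exposed to library compounds with dopamine controls for 90 minutes at 37 degrees C before luminescent detection.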
TRPML1 ag – qHTS for Agonists of the Human Mucolipin Transient Receptor Potential 1 (TRPML1); Mucolipin-1 (Homo sapiens), Q9GZU1; TRPML1-expressing cells, Ca2+ dye fluorescence, FDSS; activation, % (no concentration beside the values); 0.12% of 410,000 active; in the data active = activation above about 50%; inconclusive = mostly about 30% to 49%; also: 0% is about no effect
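TRPML1-DL cells, Tet-induced overnight (~16 h, 37 degrees C), loaded 45-90 min at room temperature with Ca8 no-wash calcium dye plus quencher. FDSS fluorescence: 10 s baseline, compound pin-transfer, 110 s agonist read, then EC80 54-4 (4uM final) and 110 s antagonist read.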
DRD3 agonist – qHTS of D3 Dopamine Receptor Agonist: qHTS | D3R DiscoveRx beta-arrestin cells, luminescence, 90 min | max activation, % | 0.58% of 410,000 active; in the data active = max activation above about 30%; also: 0% is about no effect
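Cells at 1500/well, incubated overnight, then treated with pinned compounds (dopamine as control) for 90 min at 37 degrees C. DiscoveRx reagent added for 30 - 60 minutes at room temperature; luminescence read.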
Numbers without * were called inactive; ? = inconclusive; . = no result shown. Sampled rows, rich in hits. Any-hit rate of the full collection: about 2.9%.

SMILES	TRPML1 inh	DRD3 antagonist	TRPML1 ag	DRD3 agonist
COC(=O)CN(n1cnnc1)S(=O)(=O)c1ccc(C)cc1	18	-54*	-1	0
COc1cc2sc3ccc(C#Cc4ccccn4)cc3c(=O)c2cc1OC	-26	6	-1	8
Cc1nnc(SCC(=O)c2cc(C)n(-c3c(C)n(C)n(-c4ccccc4)c3=O)c2C)s1	-5	15	0	4
Oc1ccc(CN2CCCCC2)c2cccnc12	2	?	0	-32
Cc1cccc(NC(=O)CSc2nc3n[nH]c(C)c3c(=N)n2-c2cccc(Cl)c2)c1	-13	.	3	5
Cc1ccc(CN2CCC(C(=O)NCCC(C)C)CC2)o1	-4	-64*	0	-6
Nc1ccccc1Nc1ccc([N+](=O)[O-])cc1[N+](=O)[O-]	-19	4	2	4
COC(=O)CN1C(=O)CSc2ccc(S(=O)(=O)Nc3cccc(Cl)c3C)cc21	-23	.	1	3
CCOc1ccc(NC(=S)N2CCCN(Cc3cccc(Cl)c3)C2)cc1	-10	-74*	-1	-13
CCOc1ccc(/C=C/c2ccc3ccccc3n2)cc1OCC	.	.	6	.
O=C(NN=Cc1ccc2c(c1)OCO2)NN=Cc1ccc2c(c1)OCO2	-10	45	-1	46*
O=C(Oc1c(CN2CCOCC2)cc(Cl)c2cccnc12)c1ccc(F)cc1	-8	-61*	0	-24
Cc1ccc(OCC(=O)Nc2ccc3c(c2)nc(CCN2CCC(C)CC2)n3C)cc1	-15	-54*	-1	-16
Cc1oc2ccc(O)c(CN3CCCCCC3)c2c1C(=O)Nc1cccc(C(F)(F)F)c1	45	.	-1	-23
Cc1ccc(CN2CCN(Cc3cnn(-c4ccc(F)cc4)c3)CC2CCO)o1 (stereo not given)	-5	?	-1	-16
Cc1ccc2cccc(OC(=O)c3ccc4c(c3)OCCO4)c2n1	-1	-50*	0	2
COc1ccc(Nc2cc(C(=O)NCCCN3CCN(c4ccc(OC)cc4)CC3)c3ccccc3n2)cc1	-8	.	2	15
COc1ccc(C2=NOC(C(=O)NCC(C)C)C2)cc1 (stereo not given)	-14	-90*	2	-2
CN1CCC(CN2c3ccccc3Sc3ccccc32)C1 (stereo not given)	.	.	.	-22
COC(=O)CSc1n[nH]c(=S)s1	7	-68*	-1	-2
COc1ccccc1/C=C/C=N/n1c(-c2ccc(F)cc2)n[nH]c1=S	38	-12	5	-15
CCc1nc2ccc(C(=O)NCCCN3CCCC3=O)cn2c1N(CC)C(C)=O	.	-56*	-1	-5
CCc1ccc(-n2nc(C)c3c(C(=O)Nc4cc(OC)cc(OC)c4)cc(C)nc32)cc1	5	.	-1	18
C/C=C/c1ccc(OCCN2CCc3ccccc3C2)c(OC)c1	5	-76*	0	-20
CN1c2ccsc2C(O)=C(C(=S)Nc2ccccc2)S1(=O)=O	-7	-72*	0	1
SMILES	TRPML1 inh	DRD3 antagonist	TRPML1 ag	DRD3 agonist
COc1cccc2c1OCC(CN1CCN(Cc3ccccc3)C(CCO)C1)=C2 (stereo not given)	-11	-94*	0	-20
COc1ccc(C(=O)/C=C/c2ccc(O)cc2)c2c1CC(O)C(C)(C)O2 (stereo not given)	.	-16	.	-25
Oc1c(C(c2ccccc2F)N2CCC3(CC2)OCCO3)sc2nc(-c3ccco3)nn12 (stereo not given)	28	.	2	1
CCn1c(=O)c(C(=O)NCCc2ccccc2)c(O)c2ccccc21	8	0	1	17
C=CCN(Cc1nc(-c2ccc(OC)cc2)no1)C(=O)c1ccc2c(c1)OCO2	-1	-7	0	-6
COc1ccccc1C(=O)Nc1nnc(SCc2cc(=O)n3ccc(C)cc3n2)s1	-24	.	1	6
CC(C)N1CCN(S(=O)(=O)c2ccccc2)CC1	-6	-17	0	-4
CCCCOc1ccc(Cn2c(=O)oc3ccc(C)cc32)cc1	?	.	4	5
O=S(=O)(c1ccc(F)cc1)N1CCC(n2c(C(F)(F)F)nc3cccnc32)CC1	-20	.	0	3
COc1ccc(C)c(-n2c(=O)n(Cc3ccccc3)c(=O)c3[nH]cnc32)c1	-1	-97*	-1	-29

From PubChem
